Screening data: PubChem, National Center for Advancing Translational Sciences (NCATS)
The list is not random: actives were taken first. Their share in the collection is about 19%.
Cycloheximide cs – Cycloheximide Counterscreen for Small Molecule Inhibitors of Shiga Toxin; max response, %; cell reporter, cycloheximide protein synthesis inhibition counterscreen; 300,000 compounds, 12% hits; in the data active = max response mostly above about 13%, no sharp cut-off; inactive = mostly below about 14%; note: read at 38.3 µM for the half of the compounds with a filed dose; 0% is about no effect
Pf growth 96h – Primary qHTS for delayed death inhibitors of the malarial parasite plastid, 96 hour incubation; P. falciparum luciferase reporter growth, 96 h; 320,000 compounds, 6.9% hits; Potency, µM (top dose mostly 28.7 µM), for inactives: at the highest dose activity change, negative = inhibition, most hits filed as inhibitors; AID 504834, 2011; note: potency is the fitted concentration of half-maximal effect; % is set by controls: 0 for no effect and ±100 for the full control effect
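Readout is luminescence from an integrated firefly luciferase in P. falciparum. Red cells, 2% hematocrit and 0.05% parasitemia final, were cultured with compound through two parasite generations (96 hours) at 37 C, 5% CO2.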
SARS PLP yeast – qHTS of Yeast-based Assay for SARS-CoV PLP; S. cerevisiae expressing SARS-CoV PLpro, growth rescue; Potency, µM (titrated, usually from 32.9 µM), for inactives: at the highest dose activity, positive = growth rescue, most hits filed as activators; 330,000 compounds, 0.19% hits; AID 485353, 2010; calls by dose curve; note: potency is the fitted concentration of half-maximal effect; 0% is about no effect; nearly all actives have a fitted effect of over 55% in size
AMA1 RON2 block – qHTS for Inhibitors of AMA1-RON; Towards Development of Antimalarial Drug Lead: Primary Screen | Plasmodium falciparum AMA1 (3D7) - RON2 peptide interaction | AlphaScreen AMA1-biotinylated RON2 peptide binding | Potency, µM (series often up to 58.2 µM), inactives show at the top dose activity change, negative = inhibition, actives largely listed as inhibitors | AID 720542, 2013 | 360,000 compounds, 0.2% hits;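 note: potency is the fitted concentration of half-maximal effect; 0% = vehicle wells and -100% = peptide control; nearly all actives have a fitted effect of over 45% in size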
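AMA1 (3D7) with his tag at 25 nM final met compounds first, then biotinylated RON2 peptide at 25 nM; detection used donor plus acceptor beads, 10 µg/mL apiece, read by AlphaScreen after 30 min at room temperature.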
Pf growth 48h – Primary qHTS for delayed death inhibitors of the malarial parasite plastid, 48 hour incubation; 310,000 compounds, 5.9% hits; P. falciparum luciferase growth in erythrocytes, 48 h; Potency, µM (series often up to 28.7 µM), for inactives: at the top dose activity change, negative = inhibition, most hits filed as inhibitors; note: potency is the fitted concentration of half-maximal effect; % is set by controls: 0 for no effect and ±100 for the full control effect
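Luciferase-expressing parasites in RBCs, 2% Hct / 0.1% parasitemia final; RPMI 1640 + 0.5% Albumax; 37 C, 5% CO2, one generation; luminescence read-out, lower signal = inhibition.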
Shiga inhibitor – A qHTS for Small Molecule Inhibitors of Shiga Toxin; 290,000 compounds, 9.2% hits; inhibition, % at 38.7 µM; Vero cells, Shiga toxin protein synthesis inhibition reporter; in the data active = inhibition mostly above about 28%, no sharp cut-off; inactive = mostly below about 43%; note: 0% is about no effect
* marks the source's active call; other numbers are inactive results; i = inactive; ? = inconclusive; · = no result given; [ ] = another dose, or the depositor's remark. Unless noted, calls come from the whole dose curve; as a rule, active = well fitted curve in the direction sought with a large enough effect; inconclusive = small, poorly fitted or top-dose-only effect, or another doubt; inactive = no such curve, though single readings can be large; an effect the other way counts as inactive or inconclusive.

SMILES	Cycloheximide cs	Pf growth 96h	SARS PLP yeast	AMA1 RON2 block	Pf growth 48h	Shiga inhibitor
O=C1/C(=C\c2ccc(O)c(O)c2)N=C2CCCCCN12	17*	18%	0%	0%	-1%	106*
CSc1ncnc2c1ncn2CCCN(C)CCc1ccccn1	·	·	·	-5%	·	·
Cc1c(N(C(=O)CNC(=O)c2ccccc2)C2(C(=O)NC3CCCC3)CCCCC2)c(=O)n(-c2ccccc2)n1C	-3	?	9%	0%	3.7µM*	3
O=C(CCCOc1ccc(Cl)cc1Cl)Nc1ccccn1	15	-19%	0%	0%	38%	55*
COc1cccc(C2CC(c3ccc(NS(C)(=O)=O)cc3)=NN2C(=O)c2ccccc2)c1OC (stereo not drawn)	51*	-76%	1%	2%	?	134*
COc1ccccc1OCc1nnc(SCC(=O)NCc2ccco2)n1-c1ccccc1	12*	5%	26%	5%	-17%	9
CCOc1ccc(NC(=O)Nc2c(C)n(C)n(-c3ccccc3)c2=O)cc1	-4	-20%	0%	15%	-1%	-4
Cc1nn(-c2ccccc2)nc1CNC(=O)C1CCC1	12	60%	-1%	12%	30%	22
O=[N+]([O-])c1ccccc1/C=N/N1CCN(c2ccc(Cl)cc2)CC1	0	?	-13%	?	0%	13
O=C(Nc1ccccc1C(=O)Nc1ccc(Br)cn1)c1ccccc1Cl	·	?	-12%	-2%	?	·
CN(C)c1ccc(NC(=O)c2ccc(COc3cccc(Cl)c3)o2)cc1	55*	·	-11%	28µM*	·	77*
Oc1cc(NCc2ccc(Cl)cc2)cc2cccnc12	·	?	-2%	·	3.3µM*	·
COc1ccc(C(=O)N2CCc3[nH]nc(-c4ccccc4)c3C2)cc1	23	-22%	-4%	0%	-30%	-4
CN(C)CCCN(C(=O)c1ccco1)c1nc2ccc(Br)cc2s1	-4	?	-3%	-1%	?	-13
c1ccc(-c2nnc(CSc3ccc4c(c3)OCCO4)o2)cc1	19*	14%	-2%	-3%	-10%	29*
Cc1ccc(C(C)C)c(OCC(=O)NS(=O)(=O)c2ccc(Cl)cc2)c1	-3	0%	2%	8%	2%	-12
Cn1c(Cl)c(/C=N/OC(=O)c2ccccc2Cl)c2ccccc21	14*	75%	-5%	-4%	29%	24
O=C(N/N=C/c1ccc(Cl)cc1Cl)Nc1ccccc1	9.2*	111%	1%	-6%	58%	28
O=C(CNc1ccc(Br)cc1)c1ccc(O)cc1	39*	6%	-22%	-13%	70%	93*
O=C(c1ccc2oc(CCc3ccccc3)nc2c1)N1CC[C@H](O)C1	38*	7.4µM*	-1%	2%	147%	85*
CC(C)Oc1ccc(N2CC(C(=O)Nc3ccc4c(c3)OCO4)CC2=O)cc1 (stereo not drawn)	1	15µM*	1%	2%	·	4
CCC1(C)Cc2c(sc3nc(SC)nc(NCCN(C)C)c23)CO1 (stereo not drawn)	-2	3.7µM*	1%	-3%	?	-10
Cc1ccc(NC(=O)CSc2nnc3n2CCCCC3)cc1	0	i	13%	-2%[2.32 µM]	18%	20
CCOc1cc(NC(=O)c2ccccn2)c(OCC)cc1NC(=O)CC(C)C	-2	3.7µM*	-2%	22%	13µM*	-3
Cc1ccc(SCc2nc(-c3cccnc3)no2)cc1	21*	-25%	-6%	11%	-11%	53*
SMILES	Cycloheximide cs	Pf growth 96h	SARS PLP yeast	AMA1 RON2 block	Pf growth 48h	Shiga inhibitor
O=C(Nc1cc(Cl)ccc1Cl)c1ccc(-c2ccccc2)cc1	17*	?	14%	-1%	54%	35
COc1ccc(COC[C@H](C)[C@H](O[Si](C)(C)C)[C@@H](C)[C@H]2OC(=O)[C@H]2C)cc1	6	·	·	·	·	16
CC(C)c1csc(CN2CCC(N3CCC(C(=O)N4CCOCC4)CC3)CC2)n1	1	-2%	1%	-2%	-8%	17
O=C(Cc1n[nH]c(=O)c2ccccc12)Nc1cc(Cl)ccc1-n1cncn1	·	22%	6%	-9%	6%	·
C#CCOCCOCCOCCNc1nc(N2CCN(C(=O)[C@H](CCC(=O)O)n3cc(C(N)CO)nn3)CC2)nc(N2CCN(C(=O)[C@H](CCC(=O)O)n3cc(C(N)CC(C)C)nn3)CC2)n1 (stereo partly drawn)	-5	?	1%	·	64%	-4
CCOCCCNC(=O)CCn1ccc2cc(S(=O)(=O)N3CCCC3)ccc21	15	10µM*	5%	15%	?	9
O=C(NCCCl)NNc1c(Cl)cc(Cl)cc1Cl	-3	?	0%	-9%	-30%	-6
COc1ccccc1-c1nnc(SCC(=O)Nc2ccc(S(N)(=O)=O)cc2)n1C	-1	-6%	-1%	-4%	·	17
O=C(CC12CC3CC(CC(C3)C1)C2)N/N=C/c1ccc([N+](=O)[O-])o1	-7	71%	16%	38%	5.2µM*	28
CNS(=O)(=O)c1cccc(C(=O)OCC(=O)Nc2ccc3ccccc3c2)c1	·	·	-5%	-6%	·	·
COCCn1c(SCC(=O)Nc2ccc(F)cc2)nc2c([nH]c3ccccc32)c1=O	-1	3.3µM*	-2%	-8%	?	-8
Cn1cc(/C=N\O)nc2c(=O)n(-c3ccccc3)c(=O)nc1-2	-3	?	0%	47%	?	-3
Cc1csc(SC(C)C(=O)NCC2CCCO2)n1 (stereo not drawn)	·	-5%	10%	8%	10%	·
Cc1ccc2nc(-c3cccc(Br)c3)cc(C(=O)NC3CC3)c2c1	1	?	-10%	6%	4.7µM*	-13
COc1ccc(OCC(=O)Nc2cccc(OC)c2)cc1	42*	?	-11%	-3%	102%	103*
Cc1ccc(-c2noc(C3CCCN(C(=O)c4ccc(F)cc4F)C3)n2)cc1 (stereo not drawn)	15*	?	-10%	-4%	-24%	17
CC(C)CN1CCC(=O)N([C@H](CO)Cc2ccccc2)CC1	-1	39%	8%	15%	35%	-6
CCOC(=O)N1CCN(S(=O)(=O)c2ccc(C(=O)Nc3sc4c(c3C(N)=O)CCN(CC)C4)cc2)CC1	-2	-10%	·	-7%	?	-11
c1ccc(CSCc2ccccc2)cc1	·	7%	3%	2%	-30%	·
COc1ccc(S(=O)(=O)N2CCCCC2)cc1NC(=O)c1ccc(OC)c(OC)c1	·	?	-3%	5%	?	·
Clc1cccc(Cl)c1COc1ccccc1CNn1cnnc1	11	-10%	-7%	-2%	-8%	-8
